From PubChem BioAssay (NCI)
Compounds without any hit were thinned out: in the full panel of roughly 83,000, 20% have a hit.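 Percent growth is the endpoint: 0 to 100 indicates growth inhibition (40 means 60% inhibition), 0 means no net growth, and negative values indicate cell death.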 Calls of active or inactive are those of the source. How the source made its calls: active means growth percent below 10; inactive means the rest.

Legend:
Experiment in all cases: NCI-60 one-dose screen, 48 h (100 = growth as untreated, 0 = no growth, -100 = all killed)
Conditions in all cases: 10 µM unless noted
[1] = system: DU-145 prostate
[2] = system: K-562 leukemia
[3] = system: MALME-3M melanoma
[4] = system: MDA-MB-231 breast
[5] = system: RXF 393 renal
[6] = system: SF-268 CNS
[7] = system: SF-295 CNS
[8] = system: SF-539 CNS
[9] = system: UACC-257 melanoma
[10] = system: M14 melanoma
[11] = system: HCT-15 colon
[12] = system: HT29 colon
[13] = system: SNB-75 CNS
[14] = system: U251 CNS
[15] = system: PC-3 prostate
[16] = system: SK-MEL-5 melanoma
[17] = system: UACC-62 melanoma
[18] = system: SK-MEL-28 melanoma
[19] = system: SNB-19 CNS
[20] = system: LOX IMVI melanoma

Measured: growth

Cc1ccc(S(=O)(=O)n2cc(C(=O)C(=O)N3CCCCC3)c3ccccc32)cc1
inactive: [1] 97.1% | [2] 69.9% | [3] 84.8% | [4] 75.2% | [5] 113% | [6] 78% | [7] 60.4% | [8] 90.6% | [9] 101% | [10] 89.4% | [11] 79.9% | [12] 88.3% | [13] 73.8% | [14] 91.3% | [15] 52.1% | [16] 47.3% | [17] 49.5% | [18] 172%

CC(C)C1=NOC(=O)C1=Cc1cn(-c2ccccc2)nc1-c1ccccc1
inactive: [1] 80.8% | [2] 42.2% | [3] 90.5% | [4] 97.4% | [5] 70.3% | [6] 93.9% | [7] 98.1% | [8] 91.3% | [9] 94.1% | [10] 76.2% | [11] 77.4% | [12] 49.2% | [19] 74.8% | [14] 53% | [15] 67.9% | [16] 91.6% | [17] 76.1% | [20] 18% | [18] 95.1%

O=C1CC(C(F)(F)F)Cc2nc3ccc(Br)cc3cc21 (stereo unspecified)
inactive: [1] 102% | [2] 79.1% | [3] 84.1% | [4] 82.4% | [5] 91.1% | [6] 88.4% | [7] 90.2% | [8] 93.9% | [9] 106% | [10] 90.7% | [11] 89.9% | [12] 98.2% | [19] 92% | [14] 92.2% | [15] 82% | [16] 92.6% | [17] 81.1% | [18] 96.5%

C=C(C)[C@@H]1CC[C@]2(C(=O)NCCCCCCN(CCCN)CCCN)CC[C@]3(C)[C@H](CC[C@@H]4[C@@]5(C)CC[C@H](OCCCN)C(C)(C)[C@@H]5CC[C@]43C)[C@@H]12
active: [2] 1.52% [100 µM] | [12] 4.21% [100 µM] | [14] -39.4% [100 µM] | [20] 5.71% [100 µM]
inactive: [1] 55% [100 µM] | [3] 43.7% [100 µM] | [4] 37.3% [100 µM] | [5] 69.6% [100 µM] | [6] 99.1% [100 µM] | [7] 92.2% [100 µM] | [8] 79.9% [100 µM] | [9] 88% [100 µM] | [10] 106% [100 µM] | [11] 81.8% [100 µM] | [19] 80.8% [100 µM] | [15] 60.9% [100 µM] | [16] 85.9% [100 µM] | [17] 120% [100 µM] | [18] 101% [100 µM]

O=C(N[C@@H]1CCCc2ccccc21)[C@H](CCC(=O)N1CCN(C2CCCCC2)CC1)N1C(=O)[C@@H](N2C(=O)OC[C@@H]2c2ccccc2)[C@H]1/C=C/c1ccccc1
active: [3] -41.1% | [8] 4.65% | [12] -14.2% | [16] -93.2% | [20] -40.5%
inactive: [1] 57.9% | [2] 14.6% | [4] 16.4% | [5] 23% | [6] 15.8% | [7] 30.3% | [9] 10.7% | [10] 14.2% | [11] 12.1% | [19] 39.2% | [14] 30.6% | [15] 12.1% | [17] 51% | [18] 24.8%

CCCn1ccnc1C(O)c1ccc(OCc2ccccc2)c(OC)c1 (stereo unspecified)
inactive: [1] 104% | [2] 107% | [3] 80.9% | [4] 93.7% | [5] 112% | [6] 93.4% | [7] 76.4% | [8] 92.8% | [9] 93.6% | [10] 97.2% | [11] 93.5% | [12] 103% | [19] 82.8% | [14] 86.8% | [15] 82.7% | [16] 93.5% | [17] 87.3% | [20] 94.4% | [18] 103%

CC(C)C1=NOC(=O)C1=Cc1cn(-c2ccccc2)nc1-c1cccc([N+](=O)[O-])c1
inactive: [1] 84.9% | [2] 33.4% | [3] 109% | [4] 93.1% | [5] 68.9% | [6] 94.1% | [7] 99.1% | [8] 98.1% | [9] 104% | [10] 78.3% | [12] 70.5% | [13] 86.5% | [19] 74.2% | [14] 66.7% | [15] 73% | [16] 90% | [17] 83.9% | [18] 93.4%
active: [20] 0.102%
